eLon inh – inhibitors of E. coli Lon protease, primary screen, biochemical, fluorescence polarization; P0A9M0; purified E. coli Lon protease; inhibition, % at 7.94 µM; actives 0.42% (n = 360,000); AID 602123, 2011; in the data active means inhibition above about 13%, passing the limit was not always enough
PAFAH1B2 FP inh – PAFAH1B2 enzyme inhibitors, primary screen, biochemical, fluorescence polarization, human; recombinant PAFAH1B2, FP-rhodamine activity probe; inhibition, % at 3.39 µM; actives 1.2% (n = 340,000); AID 492953, 2010;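 active means inhibition above the mean of all tested compounds plus 3 SD, cut at about 24% in these data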
PAFAH2 inh – PAFAH2 enzyme inhibitors, primary screen, biochemical, fluorescence polarization, human; Platelet-activating factor acetylhydrolase 2, cytoplasmic (Homo sapiens), Q99487; recombinant PAFAH2, FP-rhodamine activity probe; inhibition, % at 3.39 µM; actives 0.99% (n = 340,000);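 active means inhibition above the mean over all tested compounds plus 3 SD, cut at about 30% in these data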;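 further: inhibitors block probe labeling of enzyme so polarization drops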
pPAFAH FP inh – pPAFAH enzyme inhibitors, primary screen, biochemical, fluorescence polarization, human; AID 463082, 2010; inhibition, % at 3.39 µM; actives 1.5% (n = 330,000); recombinant pPAFAH, FP-rhodamine probe fluorescence polarization;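 active means inhibition above the mean inhibition across the screen plus 3 SD, cut at about 25% in these data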;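 further: inhibitors block binding of the rhodamine activity-based probe so polarization drops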
PAFAH1B3 inh – PAFAH1B3 enzyme inhibitors, primary screen, biochemical, fluorescence polarization, human. recombinant PAFAH1B3, FP-rhodamine probe. AID 492972, 2010. Platelet-activating factor acetylhydrolase IB subunit alpha1 (Homo sapiens), Q15102. actives 0.28% (n = 340,000). inhibition, % at 3.39 µM;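 active means inhibition above the screen-wide average of all tested compounds plus 3 SD, cut at about 25% in these data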
Rin1-Abl PPI inh – inhibitors of Rin1-Abl protein binding, primary screen, biochemical, TR-FRET | Tyrosine-protein kinase ABL1 (Homo sapiens) + Ras and Rab interactor 1 (Homo sapiens), … | actives 0.4% (n = 360,000) | inhibition, % at 7.35 µM; in the data active means inhibition above about 5%, passing the limit was not always enough
Target sequence (P00519 whole entry, looked up): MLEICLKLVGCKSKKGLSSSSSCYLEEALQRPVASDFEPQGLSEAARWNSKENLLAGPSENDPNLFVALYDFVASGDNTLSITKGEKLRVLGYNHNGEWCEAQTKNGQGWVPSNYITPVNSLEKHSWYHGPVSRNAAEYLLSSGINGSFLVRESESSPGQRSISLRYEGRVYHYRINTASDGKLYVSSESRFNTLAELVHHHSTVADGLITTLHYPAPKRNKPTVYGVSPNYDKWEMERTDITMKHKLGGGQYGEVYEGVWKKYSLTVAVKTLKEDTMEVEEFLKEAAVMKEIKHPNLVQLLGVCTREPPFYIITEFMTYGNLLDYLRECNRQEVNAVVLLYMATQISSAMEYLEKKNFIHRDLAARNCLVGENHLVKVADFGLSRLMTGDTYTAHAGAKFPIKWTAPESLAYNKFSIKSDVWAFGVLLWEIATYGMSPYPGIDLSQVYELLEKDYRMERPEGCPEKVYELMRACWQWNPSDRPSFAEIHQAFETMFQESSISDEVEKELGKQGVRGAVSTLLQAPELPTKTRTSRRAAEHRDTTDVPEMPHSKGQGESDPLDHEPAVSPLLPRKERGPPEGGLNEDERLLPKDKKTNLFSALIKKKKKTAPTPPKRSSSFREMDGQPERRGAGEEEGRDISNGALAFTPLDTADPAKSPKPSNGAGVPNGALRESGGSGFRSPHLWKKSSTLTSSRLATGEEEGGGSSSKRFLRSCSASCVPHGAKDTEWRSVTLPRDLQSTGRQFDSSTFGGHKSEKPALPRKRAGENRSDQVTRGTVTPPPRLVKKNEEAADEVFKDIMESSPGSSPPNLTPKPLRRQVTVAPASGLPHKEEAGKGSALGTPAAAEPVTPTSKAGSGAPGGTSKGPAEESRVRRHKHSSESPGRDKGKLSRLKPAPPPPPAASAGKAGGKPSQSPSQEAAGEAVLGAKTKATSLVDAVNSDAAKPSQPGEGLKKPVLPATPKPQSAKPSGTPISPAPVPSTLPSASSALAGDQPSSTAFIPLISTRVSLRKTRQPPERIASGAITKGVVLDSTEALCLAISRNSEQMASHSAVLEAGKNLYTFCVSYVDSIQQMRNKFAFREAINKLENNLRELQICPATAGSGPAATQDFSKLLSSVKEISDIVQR
Target sequence (Q13671 whole entry, looked up): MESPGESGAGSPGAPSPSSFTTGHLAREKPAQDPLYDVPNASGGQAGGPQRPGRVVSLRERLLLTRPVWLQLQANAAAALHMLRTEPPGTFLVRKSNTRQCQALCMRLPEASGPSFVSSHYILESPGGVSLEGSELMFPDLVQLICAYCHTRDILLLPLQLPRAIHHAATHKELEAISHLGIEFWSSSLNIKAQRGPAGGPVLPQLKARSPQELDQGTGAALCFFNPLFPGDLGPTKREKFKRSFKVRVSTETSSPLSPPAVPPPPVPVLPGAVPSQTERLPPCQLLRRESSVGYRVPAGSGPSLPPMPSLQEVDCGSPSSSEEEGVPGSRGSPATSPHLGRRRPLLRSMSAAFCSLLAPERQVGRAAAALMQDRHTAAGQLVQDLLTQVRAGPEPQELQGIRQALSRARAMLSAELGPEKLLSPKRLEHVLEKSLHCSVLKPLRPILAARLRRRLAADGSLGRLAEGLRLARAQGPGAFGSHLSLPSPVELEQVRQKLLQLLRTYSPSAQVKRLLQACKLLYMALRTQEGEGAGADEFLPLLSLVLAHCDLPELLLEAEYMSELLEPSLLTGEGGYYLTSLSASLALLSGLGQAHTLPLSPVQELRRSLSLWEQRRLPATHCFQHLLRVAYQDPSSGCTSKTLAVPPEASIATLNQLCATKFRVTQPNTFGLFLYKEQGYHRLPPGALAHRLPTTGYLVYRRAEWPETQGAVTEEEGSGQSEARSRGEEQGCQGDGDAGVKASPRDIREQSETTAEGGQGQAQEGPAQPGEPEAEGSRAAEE
Each line names hits and unclear results; the compound was inactive in the other large screens. Only some compounds are listed: those with a hit (about 3.1% of all), similar ones and a draw of the others.

Cc1c(C(=O)NCc2ccc(F)cc2)sc(=O)n1Cc1ccccc1F	none (no result: PAFAH1B2 FP inh, PAFAH2 inh, pPAFAH FP inh, PAFAH1B3 inh)
COC(=O)c1ccc(CNC(=O)COC(=O)CCC2CCCC2)cc1	pPAFAH FP inh 24.6
O=C(CN1C(=O)C2CCCCC2C1=O)OCC(=O)c1ccc(Cl)s1 (stereo unspecified)	PAFAH2 inh 40, pPAFAH FP inh 26
COC(=O)CSc1[nH]c(=O)cc(C)c1C#N	none
COc1ccc(C(=O)OCC(=O)c2ccc(Br)s2)c(OC)c1	PAFAH2 inh 30.3
Cc1ccccc1-c1nnnn1C1CCS(=O)(=O)C1 (stereo unspecified)	none
Cn1nnc(NC(=O)CSc2ccc(Cl)cc2)n1	PAFAH1B2 FP inh 25
CCOC(=O)c1c(NC(=O)CN2CCN(C(=O)c3ccco3)CC2)sc2c1CCCC2	pPAFAH FP inh 34
O=Cc1ccc(C(=O)OCC(=O)Nc2ccc(F)cc2F)cc1	PAFAH2 inh 47
CN(CC(=O)Nc1ccc(Cl)c(Cl)c1)C(=O)CN1C(=O)NC2(CCCC2)C1=O	none
Cc1ccc(S(=O)(=O)Nc2ccc3c(c2)nc2n3CCN(Cc3ccccc3)C2)cc1	none
CC(=O)Nc1cc(Cl)c(N=Cc2ccc(O)cc2O)cc1Cl	pPAFAH FP inh 41.1
CCCCc1cc(=O)oc2cc(C)cc(OCC(=O)Nc3ccccn3)c12	none
O=C(O)CCCC(=O)N1CCN(c2nc(-c3ccccc3Cl)c3cc(Br)ccc3n2)CC1	pPAFAH FP inh 27.7
CC(C)N1CC=C2C(C#N)=C(N)C(C#N)(C#N)[C@H](c3ccoc3)[C@H]2C1	pPAFAH FP inh 28.6 (no result: eLon inh, PAFAH1B2 FP inh, PAFAH2 inh, PAFAH1B3 inh, Rin1-Abl PPI inh)
NC(=O)c1c(NC(=O)CN2CCN(S(=O)(=O)c3ccccc3)CC2)sc2c1CCC2	PAFAH1B2 FP inh 35
CCN(C(=O)COC(=O)c1cc(=O)c2ccccc2o1)c1c(N)n(Cc2ccccc2)c(=O)[nH]c1=O	none
CN(C)c1ccc(C(=O)OCC(=O)NCCNC(=O)COC(=O)c2ccc(N(C)C)cc2)cc1	none
CN(C)c1cccc(C(=O)OCC(=O)N(C)c2ccccc2)c1	none
COC(=O)c1ccc(Cl)c(NC(=O)CSc2nnc(-c3ccncc3)o2)c1	none
COC(=O)[C@H](C)NC(=O)Nc1ccc(S(N)(=O)=O)cc1	none
CC(=O)NCCc1nc2cc(NS(=O)(=O)c3ccc(Cl)cc3)ccc2n1C	none
Cc1ccc(C2SCCN2C(=O)c2ccc([N+](=O)[O-])cc2)cc1 (stereo unspecified)	PAFAH1B2 FP inh 24.5
Cc1ccc(S(=O)(=O)N/N=C\c2ccc3c(c2)OCO3)c(C)c1	none
COc1cccc(CNC(=O)CCc2nc3cc(S(=O)(=O)N4CCOCC4)ccc3n2C)c1	none
CC(NS(=O)(=O)c1ccc(Br)cc1)C(N)=O (stereo unspecified)	none
C=CCn1c(N)c(C(=O)NCc2ccco2)sc1=S	none
CC1CCc2[nH]c3ccc(C(=O)N(C)CC(=O)Nc4ccc(F)cc4)cc3c2C1 (stereo unspecified)	PAFAH1B2 FP inh 39.5, PAFAH2 inh 49.4
COC(=O)c1ccc(COC(=O)C(NC(=O)Cc2ccccc2)C(C)C)cc1 (stereo unspecified)	none (no result: pPAFAH FP inh)
COc1ccc(NS(=O)(=O)c2cccc(C(=O)NCC3CCCO3)c2)cc1 (stereo unspecified)	none
CC(=O)c1sc(NC(=O)C2(F)C(F)(F)C(F)(F)C(F)(F)C(F)(F)C2(F)F)nc1C	PAFAH1B2 FP inh 38.9
CC(=O)Nn1cnc2c(c1=O)C1(CCCC1)Cc1ccccc1-2	PAFAH1B2 FP inh 25.2
O=C(O)CSc1cc(NS(=O)(=O)c2cccc([N+](=O)[O-])c2)c2ccccc2c1O	PAFAH1B2 FP inh 27.6, PAFAH1B3 inh 49.3 (no result: pPAFAH FP inh)
CCOc1ccc2nc(NC(=O)CSc3nc(-c4ccccc4)c(C#N)c(=O)[nH]3)sc2c1	PAFAH1B2 FP inh 82.5 (no result: pPAFAH FP inh)
CCOc1ccc(NS(=O)(=O)c2ccc(OC)c(NC(=O)c3ccc4c(c3)OCCO4)c2)cc1	pPAFAH FP inh 26.7
COc1ccc(CC(=O)NC2CC2)cc1OC	none
CCC(C)Sc1nnc(CSc2nc(C)cc(C)n2)n1C (stereo unspecified)	none
CCN(C(=O)CSc1nc2ccccc2o1)c1c(N)n(Cc2ccccc2)c(=O)[nH]c1=O	pPAFAH FP inh 28.9
N#Cc1c(C(F)(F)F)cc(Cc2ccccc2)nc1SCC(=O)NCC(=O)O	none
CC(=O)N1CCSc2ccc(S(=O)(=O)Nc3ccc(C)cc3)cc21	pPAFAH FP inh 24.9
Cc1ccc(N(C)C(=O)N2CCN(S(=O)(=O)c3ccc(C)cc3)CC2)cc1	none
O=C(O)CN1C(=O)c2cccc3c(Br)ccc1c23	none
Cc1ccc(S(=O)(=O)/N=C2\C=C(NS(=O)(=O)c3ccccc3)C(=O)c3ccccc32)c(C)c1	none (no result: pPAFAH FP inh)
O=C(NCc1cccs1)c1cc(S(=O)(=O)N2CCOCC2)c(Cl)cc1Cl	none
COc1cc(-c2nc3sc(C)c(C)c3c(=O)o2)cc(OC)c1OC	none
CCc1cccc2c(/C=N/NC(=O)c3cccc(S(=O)(=O)Nc4ccccc4Cl)c3)c[nH]c12	PAFAH1B2 FP inh 25.9, pPAFAH FP inh 26.7, PAFAH1B3 inh 31.4
CCCNC(=O)COC(=O)c1ccc(-c2ccccc2)cc1	PAFAH2 inh 60, pPAFAH FP inh 25
Cc1cc(C)cc(NS(=O)(=O)c2ccc(NC(=O)C3CCCCC3C(=O)O)cc2)c1 (stereo unspecified)	pPAFAH FP inh 28.0
COc1cc(/C=C2\SC(=O)N(CC(=O)Nc3ccccc3F)C2=O)cc(Cl)c1O	none
O=C1Nc2ccc(F)cc2C12Nc1ccccc1-c1nnc(SCc3ccccc3Cl)nc1O2 (stereo unspecified)	PAFAH1B2 FP inh 25
O=C(NCC1CCCO1)c1cccc(S(=O)(=O)Nc2ccc(SC(F)F)cc2)c1 (stereo unspecified)	pPAFAH FP inh 34.4
CCOc1ccc(NC(=O)CN(C)C(=O)c2ccc(=O)[nH]c2)cc1OCC	none (no result: pPAFAH FP inh)
COc1ccc(NC(=O)CCN(c2ccc(OC)cc2)S(=O)(=O)c2ccc(C)c(C)c2)cc1	none (no result: pPAFAH FP inh)
CCOC(=O)c1cc(C)sc1NC(=O)CN1CCN(C(=O)c2ccco2)CC1	pPAFAH FP inh 26
CN(C)S(=O)(=O)c1cccc2c1C(=O)c1ccccc1C2=O	none
C/C(=N\Nc1ccc(C(=O)O)cc1)c1ccc2c(c1)Nc1ccccc1S2	pPAFAH FP inh 33.6, PAFAH1B3 inh 25.6
N/C(=N\OC(=O)CCCOc1ccccc1)c1ccccc1	PAFAH1B2 FP inh 29.3
Cc1c(C(=O)O)cccc1-c1ccc(/C=N/Nc2ccc(Br)cc2)o1	pPAFAH FP inh 26
COCCN(C(=O)c1ccc(OCC(C)C)cc1)c1c(N)n(Cc2ccccc2)c(=O)[nH]c1=O	pPAFAH FP inh 31.0

Source: PubChem
